Among the test systems are SK-MEL-2 melanoma; EKVX NSCLC; SN12C renal; UO-31 renal; TK-10 renal; CAKI-1 renal; A498 renal; CCRF-CEM leukemia; MOLT-4 leukemia; RPMI-8226 leukemia; OVCAR-8 ovarian; OVCAR-5 ovarian; OVCAR-4 ovarian; SK-OV-3 ovarian; IGROV1 ovarian; OVCAR-3 ovarian; HS 578T breast; NCI/ADR-RES ovarian; SR leukemia.
What all share (assay): NCI-60 one-dose screen, 48 h (100 = growth as untreated, 0 = no growth, -100 = all killed)
What all share (details): 10 µM unless noted

This is part of a sample that, as a whole, favours compounds with a hit. Of some 83,000 tested, about 20% had one in any assay.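 Method: cells in 96-well plates; compound added at one concentration; 48 h incubation; percent growth measured; values under 10 scored active.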 Values without a mark were called inactive. Calls of active or inactive are those of the source.

For `COc1ccc2c(c1)CC[C@H](O)/C2=C/c1cc(OC)c(OC)c(OC)c1`, the growth was 43.5% with SK-MEL-2 melanoma; 38% in the assay on EKVX NSCLC; 37.6% with SN12C renal; 34.3% in the assay on UO-31 renal; 66.6% with TK-10 renal; 30.5% in the assay with CAKI-1 renal. Moreover, the growth with A498 renal is -9.18% (active); in the assay with CCRF-CEM leukemia, 5.74% (active); in the assay on MOLT-4 leukemia it was 13.5%; in the assay on RPMI-8226 leukemia, 34.3%; with OVCAR-8 ovarian, 16.1%; in the assay with OVCAR-5 ovarian it was 61%. For the same compound, the growth in the assay with OVCAR-4 ovarian is 41.1%; in the assay on SK-OV-3 ovarian, 13.9%; in the assay on IGROV1 ovarian, 27.8%; with OVCAR-3 ovarian, -18.3% (active); in the assay with HS 578T breast, 33.3%; in the assay with NCI/ADR-RES ovarian, 6.93% (active).

Consider `CCn1cc(C(=O)O)c(=O)c2cc(F)c(N3CCN(CC(=O)Nc4ccc(S(=O)(=O)Nc5nccc(C)n5)cc4)C(C)C3)c(F)c21` (stereo not given), for which the growth with SK-MEL-2 melanoma was 119%; with EKVX NSCLC, 111%; in the assay with SN12C renal it was 98%; with UO-31 renal it was 83.3%; in the assay on TK-10 renal, 129%; in the assay on CAKI-1 renal it was 88.6%. The growth in the assay with A498 renal was 111%; in the assay with CCRF-CEM leukemia it was 102%; in the assay with MOLT-4 leukemia, 123%; in the assay with SR leukemia, 103%; with RPMI-8226 leukemia, 109%; in the assay with OVCAR-8 ovarian it was 105%. The growth in the assay with OVCAR-5 ovarian was 98.5%; in the assay with OVCAR-4 ovarian, 104%; in the assay with SK-OV-3 ovarian, 113%; with IGROV1 ovarian, 99.7%; in the assay on OVCAR-3 ovarian, 113%; in the assay with HS 578T breast, 99.6%. Besides, in the assay with NCI/ADR-RES ovarian, the growth is 107%.

Consider `O=C(NCCNc1nccc(Nc2ccc(S(=O)(=O)Nc3ccccn3)cc2)n1)c1cccc([N+](=O)[O-])c1`, for which the growth was 101% in the assay on SK-MEL-2 melanoma; 98.6% in the assay on EKVX NSCLC; 99.9% with SN12C renal; 82.5% in the assay with UO-31 renal; 100% in the assay with TK-10 renal; 93.6% in the assay on CAKI-1 renal. For the same compound, the growth in the assay with A498 renal is 83.6%; in the assay with CCRF-CEM leukemia it was 101%; in the assay on MOLT-4 leukemia, 93.8%; in the assay on SR leukemia it was 84.7%; with RPMI-8226 leukemia it was 96.1%; in the assay with OVCAR-8 ovarian, 104%. The growth in the assay on OVCAR-5 ovarian is 93%; with OVCAR-4 ovarian, 89.9%; with SK-OV-3 ovarian it was 100%; in the assay with IGROV1 ovarian, 106%; with OVCAR-3 ovarian it was 108%; in the assay on HS 578T breast, 108%. The growth with NCI/ADR-RES ovarian is 104%.

Turning to `COc1ccc(Nc2ncc(Br)c(NCCCNC(=O)c3cccs3)n2)cc1`, the growth is 46.8% with SK-MEL-2 melanoma; 55.6% in the assay with EKVX NSCLC; 21.5% in the assay with SN12C renal; -0.36% (active) with UO-31 renal; 24.3% in the assay with TK-10 renal; 16.2% in the assay with CAKI-1 renal. Besides, the growth with A498 renal was 51.7%; with CCRF-CEM leukemia it was 16.3%; in the assay on MOLT-4 leukemia, 19.5%; in the assay with SR leukemia, 31.5%; with RPMI-8226 leukemia, 27.3%; in the assay with OVCAR-8 ovarian it was 32.7%. Further, the growth in the assay with OVCAR-5 ovarian is 60.6%; with OVCAR-4 ovarian it was 57.7%; with SK-OV-3 ovarian it was 49.2%; with IGROV1 ovarian, 21%; in the assay on OVCAR-3 ovarian, 26.6%; with HS 578T breast, 30.9%. In addition, in the assay with NCI/ADR-RES ovarian, the growth was 46.5%.

As to `N#Cc1c(-c2ccccc2)[nH]c2ncc(-c3ccccc3)n2c1=O`, the growth in the assay with SK-MEL-2 melanoma was 72.9%; in the assay with EKVX NSCLC it was 75.3%; in the assay on SN12C renal it was 99.5%; in the assay on UO-31 renal, 65.4%; in the assay with TK-10 renal, 120%; in the assay with CAKI-1 renal, 83.4%. For the same compound, the growth in the assay on A498 renal is 102%; with CCRF-CEM leukemia it was 104%; in the assay on MOLT-4 leukemia, 101%; in the assay with SR leukemia it was 89.8%; in the assay on RPMI-8226 leukemia, 106%; in the assay with OVCAR-8 ovarian, 95.6%. Further, the growth was 109% with OVCAR-5 ovarian; 96.2% in the assay with OVCAR-4 ovarian; 76.6% in the assay on SK-OV-3 ovarian; 50.7% with IGROV1 ovarian; 86% in the assay on OVCAR-3 ovarian; 88.6% in the assay with HS 578T breast. Further, the growth in the assay with NCI/ADR-RES ovarian was 91.2%.

As for `N#Cc1c(-c2ccc(Cl)cc2)nc(NN2C(=O)c3ccccc3C2=O)nc1N1CCOCC1`, the growth in the assay on SK-MEL-2 melanoma was 110%; in the assay on EKVX NSCLC, 103%; in the assay with SN12C renal, 99.9%; in the assay on UO-31 renal it was 84.4%; in the assay with TK-10 renal it was 100%; in the assay with CAKI-1 renal it was 90.4%. The growth in the assay with A498 renal is 94.7%; with CCRF-CEM leukemia, 103%; with MOLT-4 leukemia, 97.8%; in the assay on SR leukemia, 84%; in the assay with RPMI-8226 leukemia it was 105%; with OVCAR-8 ovarian it was 102%. The growth in the assay with OVCAR-5 ovarian was 102%; with OVCAR-4 ovarian it was 98.7%; with SK-OV-3 ovarian, 106%; with IGROV1 ovarian it was 109%; in the assay with OVCAR-3 ovarian, 113%; in the assay with NCI/ADR-RES ovarian, 107%.

Regarding `CN(/C(N)=N/N=C/c1c2ccccc2cc2ccccc12)C1CCCCC1`, the growth with SK-MEL-2 melanoma is 85.8%; in the assay on EKVX NSCLC, 50.5%; in the assay with SN12C renal, 54.7%; in the assay with UO-31 renal it was 33.5%; with TK-10 renal it was 59.3%; in the assay on CAKI-1 renal, 46.5%. In addition, the growth is 50.3% in the assay with A498 renal; 29.1% with CCRF-CEM leukemia; 14.2% in the assay on MOLT-4 leukemia; 0.552% (active) with SR leukemia; 2.66% (active) with RPMI-8226 leukemia; 56.3% in the assay on OVCAR-8 ovarian. For the same compound, the growth was 78.8% in the assay on OVCAR-5 ovarian; 27.6% in the assay on OVCAR-4 ovarian; 66% in the assay with SK-OV-3 ovarian; 40.3% in the assay with IGROV1 ovarian; 58.8% in the assay on OVCAR-3 ovarian; 66.6% in the assay with HS 578T breast. Besides, the growth with NCI/ADR-RES ovarian was 45%.

In the case of `CC(=O)Oc1ccc(N2C(=O)C(Cl)=C(Nc3cccc(C(F)(F)F)c3)C2=O)cc1`, the growth is 88% with SK-MEL-2 melanoma; 103% in the assay on EKVX NSCLC; 93% in the assay on SN12C renal; 84.2% in the assay on UO-31 renal; 94.9% in the assay with TK-10 renal; 92% in the assay with CAKI-1 renal. Moreover, the growth with A498 renal is 92%; in the assay with CCRF-CEM leukemia it was 77.4%; in the assay on MOLT-4 leukemia it was 85.9%; in the assay on SR leukemia, 80.4%; in the assay on RPMI-8226 leukemia it was 77.6%; in the assay on OVCAR-8 ovarian, 97.9%. Besides, the growth was 91.5% in the assay on OVCAR-5 ovarian; 110% in the assay with OVCAR-4 ovarian; 87.9% in the assay with SK-OV-3 ovarian; 97.1% with IGROV1 ovarian; 91.9% in the assay on OVCAR-3 ovarian; 107% with HS 578T breast. Moreover, the growth with NCI/ADR-RES ovarian is 97.5%.

The record behind these values is PubChem BioAssay (NCI).
